# Rango-impB inh = qHTS Assay for Inhibitors of Rango (Ran-regulated importin-beta cargo) - Importin beta complex formation. Importin subunit beta-1 (Homo sapiens), Q14974. Rango CFP/YFP FRET sensor + importin beta, 45 min. actives 0.031% (n = 340,000). Potency, µM (highest dose often 92.2 µM), inactives show at the highest dose inhibition of complex formation; calls by dose curve;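 note: 0% = DMSO wells and 100% = buffer wells lacking importin beta; nearly all actives have a fitted effect of over 15% in size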
# Target sequence (Q14974 whole entry, looked up): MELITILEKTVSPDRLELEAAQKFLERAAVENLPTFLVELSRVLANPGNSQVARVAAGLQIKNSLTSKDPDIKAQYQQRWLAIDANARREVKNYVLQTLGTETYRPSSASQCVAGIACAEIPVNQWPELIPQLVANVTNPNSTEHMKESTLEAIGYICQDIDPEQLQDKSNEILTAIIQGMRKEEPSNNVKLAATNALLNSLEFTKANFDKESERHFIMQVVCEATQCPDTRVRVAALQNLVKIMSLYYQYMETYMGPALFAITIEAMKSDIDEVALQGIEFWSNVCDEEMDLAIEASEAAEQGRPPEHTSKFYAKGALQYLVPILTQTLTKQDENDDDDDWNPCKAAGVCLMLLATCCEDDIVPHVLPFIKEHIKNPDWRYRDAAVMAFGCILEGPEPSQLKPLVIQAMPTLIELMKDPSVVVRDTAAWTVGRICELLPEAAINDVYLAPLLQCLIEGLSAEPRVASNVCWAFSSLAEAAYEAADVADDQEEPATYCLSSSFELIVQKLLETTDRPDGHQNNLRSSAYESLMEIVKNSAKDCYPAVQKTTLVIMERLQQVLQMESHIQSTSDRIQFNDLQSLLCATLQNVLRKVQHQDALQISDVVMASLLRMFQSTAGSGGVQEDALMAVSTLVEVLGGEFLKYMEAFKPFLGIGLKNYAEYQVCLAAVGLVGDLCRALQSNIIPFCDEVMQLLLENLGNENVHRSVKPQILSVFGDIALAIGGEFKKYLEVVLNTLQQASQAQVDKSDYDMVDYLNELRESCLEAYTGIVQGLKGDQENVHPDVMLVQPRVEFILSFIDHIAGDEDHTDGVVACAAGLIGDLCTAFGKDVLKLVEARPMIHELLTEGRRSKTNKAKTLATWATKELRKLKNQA
#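 FRET biosensor (snurportin 1 IBB flanked by EYFP and cerulean), 50 nM, with compound 5 min, then 0.125 microM importin beta in PBS, 1 mM DTT, 0.02% Tween-20, 0.1% BSA. CFP/YFP ratio read after 45 min at room temperature; pre-read flags interference.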
# Rango release inh = qHTS Assay for Inhibitors of RanGTP induced Rango (Ran-regulated importin-beta cargo) - Importin beta complex dissociation; Snurportin-1 (Homo sapiens) + GTP-binding nuclear protein Ran (Homo sapiens) + Importin …; Biochemical FRET Rango-importin beta, RanGTP-induced dissociation; Potency, µM (series often up to 46.1 µM), for inactives: top-dose activity change, negative = inhibition; actives 0.071% (n = 340,000); AID 540253, 2011; calls by dose curve; note: % of control where 0% means no effect; nearly all actives have a fitted effect of over 45% in size
#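 Compounds sat 5 min at room temperature with 0.1 uM Rango biosensor plus 0.25 uM importin beta, then FRET pre-read. RanGTP-RCC1 (0.6 uM Ran, 2mM GTP, 0.2 uM RCC1) added for 45 min, and the CFP/YFP post-read measured blocked complex dissociation.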
# A549 viability = Nrf2 qHTS screen for inhibitors: counterscreen for cytotoxicity | A549 ARE-Fluc cells, CellTiter-Fluor viability, 18-24 h | AID 504648, 2011 | Potency, µM (top dose mostly 46 µM), inactives show at the top dose activity change, negative = cytotoxicity, actives largely listed as inhibitors | actives 0.16% (n = 390,000); note: % is set by controls: 0 for no effect and ±100 for the full control effect
#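 A549 ARE-Fluc cells in 5% FBS OPTI-MEM, 5000 cells/well, rested 2 h then exposed to compounds in concentration-response for 18-24 h at 37 °C. Viability by CellTiter-Fluor fluorescence (Ex 405/Em 525) after 30 min; luciferase luminescence (BugLite, 15 min, RT) read afterwards.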
# Nrf2 block = Nrf2 qHTS screen for inhibitors | A549 ARE-Fluc reporter, luciferase luminescence, 18-24 h | Potency, µM (doses to about 46 µM), inactives show at the highest dose activity change, negative = inhibition, most hits filed as inhibitors | actives 2.1% (n = 360,000); note: % is set by controls: 0 for no effect and ±100 for the full control effect; nearly all actives have a fitted effect of over 60% in size
#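 A549 ARE_Fluc cells (5000/well, 5% FBS OPTI-MEM) pre-incubated 2 h, then treated with compounds 18-24 h at 37C/5% CO2 in concentration-response. CellTiter-Fluor viability read first; BugLite luciferase luminescence after 15 min at room temperature gives Nrf2 activity.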
# Nrf2 activator = qHTS of Nrf2 Activators; AID 624171, 2012; AREc32 ARE-luciferase reporter (MCF7-derived line), luminescence, 24 h; actives 0.31% (n = 410,000); Potency, µM (highest dose often 46.1 µM), for inactives: at the highest dose activation, actives largely listed as activators; note: % of control where 0% means no effect; nearly all actives have a fitted effect of over 65% in size
#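 Quantitative high-throughput format: AREc32 reporter cells, 1000 per well, received compound by pin transfer and were incubated 24 hr at 37 deg C, 5% CO2, before Steady-Glo luminescence detection.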
# * = called active by the depositor; ? = inconclusive; · = no result given; [ ] = remark or other dose. The list is not random: actives were taken first. Their share in the collection is about 2.3%. Unless noted, calls come from the whole dose curve; as a rule, active = well fitted curve in the direction sought with a large enough effect; inconclusive = small, poorly fitted or top-dose-only effect, or another doubt; inactive = no such curve, though single readings can be large; an effect the other way counts as inactive or inconclusive. Potency is the fitted concentration of half-maximal effect.
SMILES,Rango-impB inh,Rango release inh,A549 viability,Nrf2 block,Nrf2 activator
COC(=O)C1=C(c2ccc(-c3ccccc3)c(F)c2)C[C@@H]2CC[C@H]1N2C(=O)NCC1CC1,1%,-18%,?,13µM*,-1%
CC1(C)CC2CC(C)(CN2S(=O)(=O)c2cccc(C(=O)OCC(=O)NC(N)=O)c2)C1 (stereo unspecified),?,-5%,-1%,1%,-1%
COc1ccc(CCNC(=O)N2c3ccccc3Sc3ccccc32)cc1,0%,18%,?,16µM*,0%
C[C@]12CCC3C(CC[C@H]4C[C@@H](O)CC[C@]34C)[C@H]1C=CC2=O (stereo partly specified),2%,7%,-1%,?,22µM*
O=C(c1cc(-c2cccc(Cl)c2)on1)N1CCOCC1,6%,9%,5%,?,4%
CC[C@@H](C(=O)[C@@H](C)[C@@H](O)[C@H](C)[C@@H]1O[C@@H]([C@@H](CC)C(=O)O)CC[C@@H]1C)[C@H]1O[C@]2(C=C[C@@H](O)[C@]3(CC[C@@](C)([C@H]4CC[C@](O)(CC)[C@H](C)O4)O3)O2)[C@H](C)C[C@@H]1C,3%,6%,4.6µM*,1.5µM*,1%
COc1cccc(CSc2nc(-c3ccccc3OC)nc3c2Cc2c(CO)cnc(C)c2O3)c1,·,·,-12%,?,3%
Cc1ccc(-n2ncc(C(=O)N3CCN(c4ccc(Cl)cc4)CC3)c2C2CCN(C(=O)OC(C)(C)C)CC2)c(C)c1,·,·,-28%,15µM*,0%
O=[N+]([O-])c1ccc(O)c([N+](=O)[O-])c1,2%,9%,?,?,0%
N[C@H](CO)Cc1ccccc1,-2%,-15%,-4%,-7%,-1%
O=C(O)CCCC[C@@H]1SC[C@@H]2NC(=O)N[C@@H]21,-2%,6%,1%,-12%,-1%
CC1(C)c2[nH]c3ccccc3c2C[C@H]2C(=O)N(Cc3ccccc3F)C(=O)N21,?,?,?,23µM*,2%
COC(=O)C(O)(c1ccc(NC(=S)NC(=O)c2ccccc2)cc1)C(F)(F)F (stereo unspecified),0%,-9%,-9%[1.84 µM],16µM*,6%
O=c1[nH]c(O)c(N=Nc2cc([N+](=O)[O-])ccc2O)c(=O)[nH]1,?,2%,23µM*,-1%,0%
COc1cc([N+](=O)[O-])c2nc(C)ccc2c1[N+](=O)[O-],-1%,12%,-8%,-7%,18µM*
CC(CNC(=O)c1ccc(CSc2nc3ccncc3n2Cc2ccc(F)cc2)cc1)c1ccccc1 (stereo unspecified),·,·,-9%,23µM*,3%
COc1cccc(C(=O)Nc2ccc3nc(SCC(=O)N(C)c4ccccc4)sc3c2)c1,·,·,-18%,?,0%
OCc1cccc[n+]1CCc1ccccc1,1%,0%,-2%,7.3µM*,0%
CCc1ccc(CNC(=O)C2CCN(C(=O)c3ccc(-n4c(C)cc5ccccc54)s3)CC2)cc1,·,·,-29%,18µM*,0%
O=C(O)c1sccc1Oc1ccc(F)cc1[N+](=O)[O-],6%,12%,-17%,23µM*,3%
CCOC(=O)c1ccccc1OC(=O)NNc1ccccc1,-2%,10%,2%,?,0%
C/C(=C\[C@@H](NP(=O)(c1ccccc1)c1ccccc1)c1ccccc1)CO[Si](c1ccccc1)(c1ccccc1)C(C)(C)C,1%,12%,?,?,2%
Cn1c(-c2ccccc2)c(P(=S)(c2ccccc2)c2ccccc2)c2ccccc21,·,·,-1%,13%,·
COc1cc([C@@H]2c3cc4c(c(O)c3C[C@H]3COC(=O)[C@@H]32)OCO4)cc(OC)c1OC,·,·,-4%,?,·

# Compound activity from PubChem BioAssay.
